Source: PubChem BioAssay (National Center for Advancing Translational Sciences (NCATS))
Shown are actives, neighbours in structure and some others; about 19% of the full set was active somewhere.
HT1080 IDH1KD tx: kills HT-1080 cells with IDH1 knockdown. Potency, µM (titrated, usually from 46.1 µM), inactives show top-dose activity, negative = toxicity, usual class: cytotoxic. AID 686971. HT-1080 IDH1 knockdown viability, ATP luminescence, 48 h. 360,000 compounds, 2% hits;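 also: potency is read from the fitted curve at half-maximal effect; 0% = DMSO wells and -100% = cell-free medium wells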
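Luminescent ATP read-out (CellTiter-Glo, 10 min at room temperature) after 48 h compound exposure at 37 °C gave viability of IDH1-knockdown HT-1080 cells. Activity was normalised to DMSO and cell-free wells, then fitted as concentration-response curves.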
HT1080NT lethal: kills 2HG-producing HT-1080-NT fibrosarcoma cells; HT-1080-NT fibrosarcoma viability, CellTiter-Glo ATP luminescence, 48 h; Potency, µM (doses to about 46.1 µM), for the others: at the highest dose activity, negative = less viability, actives largely listed as cytotoxic; 360,000 compounds, 1.6% hits;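 also: NT is the 2HG producing partner of a matched IDH1 knockdown line; potency is read from the fitted curve at half-maximal effect; 0% = DMSO-treated cells and -100% = media-only wells without cells; nearly all actives have a fitted effect of over 55% in size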
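HT-1080-NT fibrosarcoma cells (2HG-overproducing), 750 cells/well in RPMI with 5% FBS, dosed after 2 h and incubated 48 h at 37C. CellTiter-Glo luminescence normalized to DMSO and no-cell wells; concentration-response curves fitted and classed.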
ELG1 DNA repair: ELG1-dependent DNA repair inhibition | HEK293T ELG1-luciferase reporter, luminescence, 16 h; DNA damage induced by 5-fluorouridine | Potency, µM (doses to about 46.1 µM), inactives show at the highest dose activity change, negative = inhibition, usual class: inhibitors | 330,000 compounds, 2.3% hits; also: potency is read from the fitted curve at half-maximal effect; nearly all actives have a fitted effect of over 55% in size
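In this reporter screen, reduction of luminescence relative to DMSO vehicle indicated activity. Compounds and 5-fluorouridine were added together to 2,000 cells per well, incubated for 16 hr at 37 °C, then developed with ONE-Glo.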
IL-1B inflam inh: inflammasome signaling inhibition, IL-1 beta readout. THP-1 LPS/ATP IL-1B secretion, AlphaLISA, 16 h; stronger effect = lower value. activity change, % at 57.5 µM. 360,000 compounds, 4.7% hits. AID 743279; in the data active = activity change below about -50%; inconclusive = mostly about -30% to -49%
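Secreted IL-1B measured by AlphaLISA bead assay after 16 h compound exposure of THP-1 cells; compounds (final up to 57.5 uM) added 1 h before LPS (250 ng/mL) and ATP (1.25 mM) stimulation; lower signal means less secretion.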
DT40 TDP1 CPT: growth inhibition of DT40 Tdp1-/-;hTDP1 cells with camptothecin (screen for TDP1 inhibitors) | AID 686979 | chicken DT40 Tdp1-/-;hTDP1 cells + 20 nM CPT, ATP luminescence, 48 h | 420,000 compounds, 12% hits | Potency, µM (top dose mostly 46.2 µM), without a hit: at the top dose activity change, negative = growth inhibition, hits mostly inhibitors; also: potency is read from the fitted curve at half-maximal effect; nearly all actives have a fitted effect of over 55% in size
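Chicken DT40 Tdp1-/- cells stably complemented with human TDP1 were seeded at 400 cells/well in medium containing 20 nM camptothecin, exposed to pin-transferred compounds, and grown at 37 °C for at least 48 hr. Viability was read as ATP luminescence.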
TDP1 cell noCPT: qHTS for Inhibitors of human tyrosyl-DNA phosphodiesterase 1 (TDP1): qHTS in cells in absence of CPT; DT40 Tdp1-/- hTDP1 cells, no CPT, ATP luminescence, 48 h; Potency, µM (top dose mostly 46.2 µM), inactives show top-dose activity change, negative = growth inhibition, hits mostly inhibitors; 420,000 compounds, 15% hits; also: potency is read from the fitted curve at half-maximal effect; nearly all actives have a fitted effect of over 55% in size
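Growth kinetics read by CellTiter-Glo luminescence after ≥48 hr at 37 °C. Cells: DT40 Tdp1-/- stably carrying human TDP1, 400 per well, compound exposure in the absence of CPT (DMSO vehicle).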
Numbers without * were called inactive; u = inconclusive; x = no result given; [ ] = remark or other dose. Unless noted, calls follow the shape of the dose curve; as a rule, active = well fitted curve in the direction sought with a large enough effect; inconclusive = small, poorly fitted or top-dose-only effect, or another doubt; inactive = no such curve, though single readings can be large; an effect the other way counts as inactive or inconclusive. Unless noted, % is scaled to controls: 0 for no effect and ±100 for the full control effect.

SMILES | HT1080 IDH1KD tx | HT1080NT lethal | ELG1 DNA repair | IL-1B inflam inh | DT40 TDP1 CPT | TDP1 cell noCPT
Cc1ccc(C)c(-c2cc(C(=O)NNC(=S)NCC(C)C)c3ccccc3n2)c1 | 2% | -4% | -20% | 13 | 2% | -20%
COc1cccc(CNC(=O)C(=O)Nc2ccc3nc4n(c(=O)c3c2)CCCCC4)c1 | x | x | x | x | -17% | -29%
CCN(CCO)Cc1csc2ccc(C(C)(C)C)cc12 | 7% | -1% | -19% | -57* | u | u
CC1(C)Cc2cccc(OCC(=O)OCC(=O)Nc3ccc(S(N)(=O)=O)cc3)c2O1 | 1% | -1% | x | 19 | -17% | 3%
CCc1noc(C)c1C(=O)Nc1ccc(C)c(S(=O)(=O)N2CCCCCC2)c1 | -16% | -4% | u | 6 | 16µM* | u
Oc1c(Cl)cc(Cl)c2c1NCCC2 | -22% | -2% | 9% | 14 | 6.5µM* | 10µM*
COc1cc(NC(=O)COCc2cc(-c3ccc(F)cc3)on2)cc(OC)c1OC | x | x | x | x | 13µM* | 9.2µM*
COc1ccccc1N(CC(=O)N/N=C/c1ccc(C(=O)O)cc1)S(=O)(=O)c1ccc(C)cc1 | 2% | 0% | 3% | 11 | 4% | -4%
CC(CNCCCn1cnc2c(OCc3ccccc3)ncnc21)c1ccccc1 (stereo unspecified) | -29% | -19% | x | -17 | u | u
Cc1ccc(-c2nnc(-c3ccccc3S(=O)(=O)Cc3ccc(Cl)cc3)o2)cc1 | -23% | -26% | -22% | 0 | u | 23µM*
Cc1ccc2nc(NCc3ccccc3Cl)c3nnnn3c2c1 | x | x | x | x | u | 10µM*
O=C(COCc1cc(-c2cccs2)on1)NCc1cccc(Cl)c1 | x | x | x | x | -25% | -24%
Cc1cc2ncn(-c3ncnc4scc(-c5ccccc5)c34)c2cc1C | 0% | -7% | -23% | -6 | u | 18µM*
CCOc1ccc(NC(=O)CC2C(=O)N(c3cccc(OC)c3)C(=O)N2C(C)C)cc1 (stereo unspecified) | 0% | -2% | 7% | 5 | 1% | -25%
CC(=O)c1ccc(NC(=O)CN(C)CC(=O)Nc2cccc(F)c2)cc1 | -1% | 0% | -1% | 4 | 2% | u
Cc1ccc2cccc(NC(=O)c3ccc(C#N)cc3F)c2n1 | x | x | x | x | -18% | -12%
Cc1noc2ncnc(N3CCN(c4cccc(C(F)(F)F)c4)CC3)c12 | x | x | x | x | 12µM* | 8.2µM*
O=[N+]([O-])c1cccc(/C=N/n2c(C3CCCCC3)n[nH]c2=S)c1 | 0% | -1% | 12% | 5 | u | 16µM*
Cc1cccc(C)c1NC(=O)c1nc(S(=O)(=O)Cc2ccccc2)ncc1Cl | 8.2µM* | 16µM* | u | -101* | 2.6µM* | 2.9µM*
CC(=O)OC[C@@H]1CN(Cc2ccccc2)C[C@H](n2cnc3c(NC(C)C)ncnc32)O1 | 8% | 23% | x | 19 | -9% | u
COC(=O)c1ccc(N2CCN(C(C)=O)CC2)c(NC(=O)COc2ccccc2C)c1 | -19% | -25% | u | -10 | -28% | -23%
CN(c1ccc(C(=O)N2CCN(Cc3ccc4c(c3)OCO4)CC2)cc1)S(C)(=O)=O | 0% | -6% | -10% | 0 | -8% | -29%
N#CC1c2ccccc2C=CN1C(=O)N(c1ccccc1)c1ccccc1 (stereo unspecified) | u | u | x | -97* | u | u
COc1ccc(-c2cc(C(=O)Nc3ccn(Cc4ccc(C)cc4)n3)no2)cc1OC | x | x | x | x | -21% | -19%
Cc1ccc(C)c(Cn2c3ccccc3c3cnn(CC(=O)NCCN4CCOCC4)c(=O)c32)c1 | -15% | u | 2% | -25 | 16µM* | 18µM*
SMILES | HT1080 IDH1KD tx | HT1080NT lethal | ELG1 DNA repair | IL-1B inflam inh | DT40 TDP1 CPT | TDP1 cell noCPT
C/C(=N/NC(=O)c1ccc(-c2ccccc2)cc1)c1cc(O)cc(O)c1 | u | u | 7% | u | 21µM* | 16µM*
O=C1CCCC2=C1C1(CCCCC1)N=C(Nc1nc3ccccc3o1)N2 | -20% | -9% | -13% | -27 | u | 13µM*
N=c1n(CC(=O)O)c2ccccc2n1Cc1ccccc1Cl | 0% | -3% | 2% | 19 | -4% | 7%
CSc1nc2nccc(-c3ccc(Cl)cc3)n2n1 | -4% | -6% | x | -16 | -6% | -12%
Cc1ccc2c(c1)CCCN2C(=O)c1cnn2c1NC(=C1CC1)C=C2C(F)F | x | x | x | x | 10µM* | 10µM*
O=C(Nc1cccc(Cl)c1Cl)C1CCCO1 (stereo unspecified) | 22% | 18% | 13% | -18 | -9% | -13%
O=S(=O)(c1ccc(NC(=S)N/N=C/c2cccc(Oc3ccccc3)c2)cc1)N1CCOCC1 | -23% | -23% | -1% | 0 | 12% | u
CCCCC(Sc1nc2cc3c(cc2c(=O)n1CCCC(=O)NCc1ccc(OC)cc1)OCO3)C(=O)OCC (stereo unspecified) | x | x | x | x | 4.6µM* | 4.6µM*
CCOc1ccc(CNC(=O)c2ccc(Sc3ccc(Cl)cc3)c(NC(C)=O)c2)cc1OC | -14% | -14% | u | u | u | 21µM*
O=C(NCC(c1cccs1)N1CCOCC1)C1CCN(S(=O)(=O)c2c(Cl)cccc2Cl)CC1 (stereo unspecified) | -5% | -4% | -6% | 9 | u | u
CCOC(=O)c1ccc(NC(C)=O)c([N+](=O)[O-])c1 | 18% | 16% | 11% | 19 | 26µM* | -100%
COc1ccc(-c2nnc(SCC(=O)NNC(=O)Cc3ccccc3)n2C)cc1OC | 6% | 10% | 6% | -18 | u | 23µM*
COc1ccc2nc(-n3c(O)c(C4=c5ccccc5=NC4=O)[nH]c3=S)sc2c1 | -24% | -23% | 17% | -6 | u | 23µM*
CC(C)c1ccc(OCC(=O)NNC(=S)NC(=O)C2CC2)cc1 | u | u | -18% | 61 | u | 15µM*
COc1ccc(N2CCN(C(=O)c3cc4c(=O)n(Cc5cccnc5)ccc4nc3C)CC2)cc1 | x | x | x | x | -25% | -28%
N#Cc1ccc(Nc2nc(-c3ccccc3)cs2)cc1 | u | u | x | -6 | u | u
COc1ccc2c(c1)OC(C)CN(CCNC(=O)c1cccc(N3CCNC3=O)c1)C2 (stereo unspecified) | x | x | x | x | 28%[9.04 µM] | -22%
Cc1nc2c(OCc3ccc(OC(F)F)cc3)cccn2c1N(C)C(=O)CCC1CCCC1 | u | u | x | -58* | 13µM* | 10µM*
Cn1c(=O)c2c(nc(NCc3ccccc3)n2Cc2ccc(Cl)c(Cl)c2)n(C)c1=O | x | x | x | x | 8.2µM* | 7.3µM*
